Data: the supplement of paper PMC10849652
Targets with a hit are over-represented here; the source holds about 7,900 in all. About 0.6% of all pairs of compound and target were hits.

compound: C#Cc1cccc(Nc2ncnc3cc(OCCOC)c(OCCOC)cc23)c1 [erlotinib]; assay: log2 fold change, soluble protein after heating vs DMSO (PISA); higher = thermal stabilisation; K562 cells, 10 uM, 30 min; active = over 0.2 and 3.5 SD of the protein, either way, in both replicates (recomputed)
Method in brief: (§1)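 Aliquots of K562 cells (2×10^6 cells/mL) treated with 10 μM compound for 30 min were heated for 3 min over 48°C-58°C. After pooling and extraction in PBS with 0.5% NP-40 at 4°C, soluble protein from a 21,000xg, 90 min spin was quantified by TMTpro 16plex LC-MS/MS with channel sums equalised. Thermal stability is expressed against control samples, from duplicates, as a log2 fold change.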

Sequence of UniProt Q16401 (Q16401 whole entry, looked up): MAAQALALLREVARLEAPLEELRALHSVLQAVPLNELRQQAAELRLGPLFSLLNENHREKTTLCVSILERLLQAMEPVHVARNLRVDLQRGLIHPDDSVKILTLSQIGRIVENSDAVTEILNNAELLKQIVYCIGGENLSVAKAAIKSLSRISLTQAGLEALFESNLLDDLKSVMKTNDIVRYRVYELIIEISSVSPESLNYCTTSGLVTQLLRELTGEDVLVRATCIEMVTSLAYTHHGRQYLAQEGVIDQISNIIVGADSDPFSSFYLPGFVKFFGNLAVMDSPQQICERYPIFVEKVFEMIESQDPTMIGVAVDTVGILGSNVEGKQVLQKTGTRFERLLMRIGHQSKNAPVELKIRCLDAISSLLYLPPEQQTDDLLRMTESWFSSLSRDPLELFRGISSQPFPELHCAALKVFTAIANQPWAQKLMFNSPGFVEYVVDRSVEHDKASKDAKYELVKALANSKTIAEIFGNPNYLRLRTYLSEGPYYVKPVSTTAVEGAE
Sequence of UniProt Q13362 (Q13362 whole entry, looked up): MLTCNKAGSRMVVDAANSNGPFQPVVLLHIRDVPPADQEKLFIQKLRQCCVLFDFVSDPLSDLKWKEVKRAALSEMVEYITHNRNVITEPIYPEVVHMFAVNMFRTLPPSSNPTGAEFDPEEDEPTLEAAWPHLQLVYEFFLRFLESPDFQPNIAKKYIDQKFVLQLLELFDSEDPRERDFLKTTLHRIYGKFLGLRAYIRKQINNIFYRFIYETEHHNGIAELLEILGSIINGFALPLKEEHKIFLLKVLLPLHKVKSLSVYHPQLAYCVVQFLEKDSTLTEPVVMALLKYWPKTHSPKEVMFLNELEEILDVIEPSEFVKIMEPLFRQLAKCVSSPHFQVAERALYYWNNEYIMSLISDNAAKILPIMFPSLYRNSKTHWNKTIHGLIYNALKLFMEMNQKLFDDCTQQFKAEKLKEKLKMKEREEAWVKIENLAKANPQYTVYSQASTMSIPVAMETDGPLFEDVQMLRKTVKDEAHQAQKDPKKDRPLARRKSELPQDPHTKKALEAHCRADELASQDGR
Sequence of UniProt P09884 (P09884 whole entry, looked up): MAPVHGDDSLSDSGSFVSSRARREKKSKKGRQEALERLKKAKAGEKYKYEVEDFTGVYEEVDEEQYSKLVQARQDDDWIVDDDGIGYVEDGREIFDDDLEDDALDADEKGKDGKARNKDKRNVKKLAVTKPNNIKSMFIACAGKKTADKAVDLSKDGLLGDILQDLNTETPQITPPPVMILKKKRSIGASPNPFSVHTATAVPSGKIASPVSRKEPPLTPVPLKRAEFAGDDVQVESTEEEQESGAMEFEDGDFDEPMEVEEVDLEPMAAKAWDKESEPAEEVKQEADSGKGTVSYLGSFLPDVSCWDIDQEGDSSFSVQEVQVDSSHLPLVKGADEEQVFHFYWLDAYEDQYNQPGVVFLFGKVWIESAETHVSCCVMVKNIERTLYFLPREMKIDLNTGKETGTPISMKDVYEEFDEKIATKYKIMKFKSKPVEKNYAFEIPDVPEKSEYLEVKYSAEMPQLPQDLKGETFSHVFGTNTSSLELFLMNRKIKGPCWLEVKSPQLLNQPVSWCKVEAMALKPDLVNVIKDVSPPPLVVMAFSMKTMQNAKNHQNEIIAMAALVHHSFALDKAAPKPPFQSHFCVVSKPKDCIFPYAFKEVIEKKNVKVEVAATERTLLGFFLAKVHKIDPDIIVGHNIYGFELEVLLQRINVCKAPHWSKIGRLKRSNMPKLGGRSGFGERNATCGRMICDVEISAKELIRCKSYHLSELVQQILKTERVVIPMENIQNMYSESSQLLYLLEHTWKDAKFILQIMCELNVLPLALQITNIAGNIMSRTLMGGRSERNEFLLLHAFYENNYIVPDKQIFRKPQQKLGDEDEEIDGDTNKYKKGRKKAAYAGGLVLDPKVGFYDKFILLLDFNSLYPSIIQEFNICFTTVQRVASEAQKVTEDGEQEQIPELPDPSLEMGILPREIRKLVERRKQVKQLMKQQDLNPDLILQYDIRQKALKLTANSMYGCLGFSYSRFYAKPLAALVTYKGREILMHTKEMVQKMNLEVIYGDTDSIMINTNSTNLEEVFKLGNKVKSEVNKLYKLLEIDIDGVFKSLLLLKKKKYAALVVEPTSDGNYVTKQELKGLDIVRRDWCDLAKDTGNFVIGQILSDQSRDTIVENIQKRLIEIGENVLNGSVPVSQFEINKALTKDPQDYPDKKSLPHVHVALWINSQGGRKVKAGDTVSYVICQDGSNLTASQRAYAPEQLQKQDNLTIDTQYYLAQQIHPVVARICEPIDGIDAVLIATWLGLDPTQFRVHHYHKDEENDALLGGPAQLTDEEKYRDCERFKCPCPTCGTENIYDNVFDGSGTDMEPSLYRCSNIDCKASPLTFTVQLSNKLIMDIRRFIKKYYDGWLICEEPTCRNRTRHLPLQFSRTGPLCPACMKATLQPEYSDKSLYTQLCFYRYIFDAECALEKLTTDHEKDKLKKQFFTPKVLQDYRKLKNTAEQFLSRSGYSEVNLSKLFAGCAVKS
Sequence of UniProt P46019 (P46019 whole entry, looked up): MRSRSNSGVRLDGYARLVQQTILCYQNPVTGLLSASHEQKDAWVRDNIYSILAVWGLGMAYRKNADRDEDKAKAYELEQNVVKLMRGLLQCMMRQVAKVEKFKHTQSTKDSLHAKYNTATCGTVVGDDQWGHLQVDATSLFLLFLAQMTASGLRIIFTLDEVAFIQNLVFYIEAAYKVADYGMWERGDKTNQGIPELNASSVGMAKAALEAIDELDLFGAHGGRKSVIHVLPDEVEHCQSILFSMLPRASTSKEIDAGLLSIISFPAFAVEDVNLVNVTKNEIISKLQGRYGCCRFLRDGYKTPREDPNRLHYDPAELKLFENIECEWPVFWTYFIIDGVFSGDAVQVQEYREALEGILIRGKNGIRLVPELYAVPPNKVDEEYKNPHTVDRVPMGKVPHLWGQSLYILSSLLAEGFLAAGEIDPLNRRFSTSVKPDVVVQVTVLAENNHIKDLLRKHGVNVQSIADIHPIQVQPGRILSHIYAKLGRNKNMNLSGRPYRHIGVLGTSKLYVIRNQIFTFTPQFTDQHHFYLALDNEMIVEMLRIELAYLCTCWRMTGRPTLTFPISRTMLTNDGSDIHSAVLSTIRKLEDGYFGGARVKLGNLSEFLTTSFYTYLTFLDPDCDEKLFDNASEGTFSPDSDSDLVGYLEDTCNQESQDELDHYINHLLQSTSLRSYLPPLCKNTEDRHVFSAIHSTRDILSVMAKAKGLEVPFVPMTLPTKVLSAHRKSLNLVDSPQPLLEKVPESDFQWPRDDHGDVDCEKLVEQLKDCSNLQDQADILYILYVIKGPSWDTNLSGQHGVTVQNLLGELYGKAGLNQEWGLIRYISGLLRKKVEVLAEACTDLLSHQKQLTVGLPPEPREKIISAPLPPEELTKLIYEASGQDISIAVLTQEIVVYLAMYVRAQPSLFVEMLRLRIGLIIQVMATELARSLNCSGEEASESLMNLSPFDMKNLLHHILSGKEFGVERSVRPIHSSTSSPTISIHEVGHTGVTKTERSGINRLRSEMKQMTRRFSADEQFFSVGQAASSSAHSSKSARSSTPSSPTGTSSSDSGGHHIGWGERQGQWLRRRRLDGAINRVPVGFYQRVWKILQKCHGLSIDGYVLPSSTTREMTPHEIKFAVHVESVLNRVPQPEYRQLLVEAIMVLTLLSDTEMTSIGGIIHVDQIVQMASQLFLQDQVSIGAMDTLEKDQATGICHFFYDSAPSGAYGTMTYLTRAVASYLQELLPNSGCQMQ
Sequence of UniProt Q6WKZ4 (Q6WKZ4 whole entry, looked up): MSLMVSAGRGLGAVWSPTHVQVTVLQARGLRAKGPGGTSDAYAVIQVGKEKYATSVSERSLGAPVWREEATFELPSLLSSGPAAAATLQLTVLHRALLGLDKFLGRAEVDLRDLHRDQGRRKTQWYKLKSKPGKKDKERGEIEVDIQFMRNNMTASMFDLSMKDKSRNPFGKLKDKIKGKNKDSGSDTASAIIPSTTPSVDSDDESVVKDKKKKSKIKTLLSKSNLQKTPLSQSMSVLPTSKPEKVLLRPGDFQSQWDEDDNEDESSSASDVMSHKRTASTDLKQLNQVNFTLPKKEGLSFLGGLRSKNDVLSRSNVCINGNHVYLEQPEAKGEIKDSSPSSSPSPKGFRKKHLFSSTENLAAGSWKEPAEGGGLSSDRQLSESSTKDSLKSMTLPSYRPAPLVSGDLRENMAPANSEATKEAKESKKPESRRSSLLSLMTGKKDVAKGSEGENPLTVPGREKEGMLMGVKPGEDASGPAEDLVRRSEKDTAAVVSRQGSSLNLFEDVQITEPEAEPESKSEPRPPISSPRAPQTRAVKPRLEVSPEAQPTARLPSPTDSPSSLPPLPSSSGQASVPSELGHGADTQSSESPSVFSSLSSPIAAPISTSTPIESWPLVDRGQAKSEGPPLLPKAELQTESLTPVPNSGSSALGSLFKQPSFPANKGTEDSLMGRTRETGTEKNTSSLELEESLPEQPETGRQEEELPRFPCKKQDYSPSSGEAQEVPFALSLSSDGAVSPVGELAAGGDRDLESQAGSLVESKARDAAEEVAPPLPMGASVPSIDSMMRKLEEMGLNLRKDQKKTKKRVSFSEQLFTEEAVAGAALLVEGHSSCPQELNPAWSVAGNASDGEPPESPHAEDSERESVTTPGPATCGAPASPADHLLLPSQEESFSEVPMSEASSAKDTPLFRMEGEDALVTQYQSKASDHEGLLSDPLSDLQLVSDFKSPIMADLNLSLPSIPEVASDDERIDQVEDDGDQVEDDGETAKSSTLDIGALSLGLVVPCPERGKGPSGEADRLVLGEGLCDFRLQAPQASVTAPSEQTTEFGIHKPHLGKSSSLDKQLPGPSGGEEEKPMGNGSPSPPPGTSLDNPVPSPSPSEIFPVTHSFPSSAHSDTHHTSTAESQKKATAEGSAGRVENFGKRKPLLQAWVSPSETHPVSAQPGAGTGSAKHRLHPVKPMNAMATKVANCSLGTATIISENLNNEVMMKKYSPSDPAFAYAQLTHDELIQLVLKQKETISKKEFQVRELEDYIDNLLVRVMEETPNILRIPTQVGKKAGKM

log2 fold change, inactive:
PHF5A (UniProt Q7RTV0) 0.008, PRKAR2A (UniProt P13861) -0.002, PRUNE1 (UniProt Q86TP1) 0.002, POMP (UniProt Q9Y244) 0.003, PPT2 isoform 3 (UniProt Q9UMR5) 0, PIP4P1 isoform 2 (UniProt Q86T03) 0.057, POLD1 (UniProt P28340) 0.063, PGGT1B (UniProt P53609) 0.024, PPP1R14A (UniProt Q96A00) 0.047, PRMT3 (UniProt O60678) -0.056, PEX11B (UniProt O96011) 0.016, PCYT1A (UniProt P49585) -0.014, PISD (UniProt Q9UG56) -0.021, PSMD5 (UniProt Q16401) -0.015, PRPF40A (UniProt O75400) 0.082, PDIK1L (UniProt Q8N165) -0.075, PMPCA (UniProt Q10713) -0.014, PDCD2L (UniProt Q9BRP1) -0.051, PSMC6 (UniProt P62333) -0.06, PRKAB1 (UniProt Q9Y478) 0.043, PDSS2 (UniProt Q86YH6) 0.029, POLA1 (UniProt P09884) 0.03, PGM3 isoform 4 (UniProt O95394) 0.001, PSMD3 (UniProt O43242) -0.074, PARL (UniProt Q9H300) -0.019, PEX13 (UniProt Q92968) 0.026, PURA (UniProt Q00577) -0.244, PSMB4 (UniProt P28070) -0.056, PIK3CB (UniProt P42338) 0.07, PPP2R5C isoform 4 (UniProt Q13362) 0.036, PUF60 (UniProt Q9UHX1) -0.011, PRKACA (UniProt P17612) 0.013, PRPSAP2 (UniProt O60256) 0.053, PHKA2 (UniProt P46019) -0.077, PTPN12 (UniProt Q05209) 0.005, RAB11FIP1 (UniProt Q6WKZ4) 0.004

compound: C/C(=N\NC(=O)C1=CC(=CC=C1)S(=O)(=O)N2CCOCC2)/C3=C(C=CC(=C3)Cl)O; assay: as above
Method in brief: as §1

log2 fold change, inactive:
PHF5A (UniProt Q7RTV0) -0.005, PRKAR2A (UniProt P13861) 0.013, PRUNE1 (UniProt Q86TP1) 0.063, POMP (UniProt Q9Y244) -0.018, PPT2 isoform 3 (UniProt Q9UMR5) 0.056, PIP4P1 isoform 2 (UniProt Q86T03) 0.001, POLD1 (UniProt P28340) 0.039, PGGT1B (UniProt P53609) 0.036, PPP1R14A (UniProt Q96A00) 0.004, PRMT3 (UniProt O60678) 0.147, PEX11B (UniProt O96011) 0.058, PCYT1A (UniProt P49585) 0.125, PISD (UniProt Q9UG56) -0.055, PSMD5 (UniProt Q16401) 0.038, PRPF40A (UniProt O75400) 0.083, PDIK1L (UniProt Q8N165) 0.083, PMPCA (UniProt Q10713) 0.005, PDCD2L (UniProt Q9BRP1) 0.226, PSMC6 (UniProt P62333) -0.074, PRKAB1 (UniProt Q9Y478) 0.15, PDSS2 (UniProt Q86YH6) -0.011, POLA1 (UniProt P09884) 0.038, PGM3 isoform 4 (UniProt O95394) 0.094, PSMD3 (UniProt O43242) -0.05, PARL (UniProt Q9H300) 0.015, PEX13 (UniProt Q92968) 0.03, PURA (UniProt Q00577) -0.208, PSMB4 (UniProt P28070) -0.024, PIK3CB (UniProt P42338) 0.018, PPP2R5C isoform 4 (UniProt Q13362) -0.022, PUF60 (UniProt Q9UHX1) 0.172, PRKACA (UniProt P17612) 0.033, PRPSAP2 (UniProt O60256) 0.033, PHKA2 (UniProt P46019) 0.029, PTPN12 (UniProt Q05209) -0.007, RAB11FIP1 (UniProt Q6WKZ4) 0.074
